# According to PubChem BioAssay AID463173 (ICCB-Longwood Screening Facility, Harvard Medical School, 2010):
# About 4,300 (8.3%) of roughly 52,000 compounds were called active. This excerpt belongs to a sample that is enriched for actives. Unmarked numbers belong to inactive results. No stated cut-off is given here; in the data, active means survival mostly below about 52% (no sharp cut-off); inactive means mostly above about 56%.
# Tested on: DeltatarO mutant
# Assay: S. aureus survival, RN4220 and DeltatarO strains – OD600, teichoic acid synthesis inhibitors, primary screen (AID 463173)
# Conditions: S. aureus RN4220 wild type/DeltatarO growth, OD600, 18 h, active compounds read low, concentration not given here
row,SMILES,survival
1,COc1cc(/C=C/c2nc3ccccc3c(=O)n2-c2ccc(Br)c(C)c2)ccc1O,71%
2,CC(=O)N(C1=NCCCS1)c1ccc(C)cc1,99%
3,Cc1ccc(-n2c(/C=C/c3cccc4ccccc34)nc3ccccc3c2=O)cc1,77%
4,COc1cc2[nH]c(=O)n(-c3ccc(C)cc3)c(=O)c2cc1OC,94%
5,COc1ccc(C(=O)Nc2ccc(Cl)cc2C(=O)c2ccccc2)c(OC)c1,2% (active)
6,COc1ccc(OCC(=O)N2CCN(CCc3ccncc3)CC2)cc1,82%
7,COc1cccc(-n2c(/C=C/c3ccccc3O)nc3ccccc3c2=O)c1,4% (active)
8,COc1cc(C(c2c(O)c3ccccc3oc2=O)c2c(C)n(C)n(-c3ccccc3)c2=O)ccc1O (centres undefined),53%
9,COc1ccc(C2CC(=O)Oc3c2c(=O)oc2ccccc32)c(OC)c1OC (centres undefined),75%
10,CCOC(=O)c1ccc(NC(=O)c2cccn(Cc3ccccc3F)c2=O)cc1,86%
11,Cc1ccc(NC(=O)CN2C(=O)CN=C(c3ccccc3)c3ccccc32)cc1Cl,122%
12,O=C1CC(=O)N(C2CCCCC2)C(=O)N1,77%
13,Cc1ccccc1-c1nc(CN2C(=O)CN=C(c3ccccc3)c3ccccc32)c(C)o1,-1% (active)
14,Cc1cccc(OC(C)C(=O)NCC2(N(C)C)CCCCC2)c1C (centres undefined),92%
15,O=C(COc1ccc2ccccc2c1)N1CCN(Cc2ccncc2)CC1,67%
16,Cc1ccnc(NS(=O)(=O)c2ccc(N=Cc3c(O)n(C)c(=O)n(C)c3=O)cc2)n1,93%
17,O=C(COc1ccc(Br)cc1)Nc1ccc(Cl)cc1C(=O)c1ccccc1,83%
18,COC(=O)CC1=C(C(=O)OC)C2(C(=O)Nc3ccc(F)cc32)C(C#N)=C(N)O1 (centres undefined),65%
19,Cc1ccc2c(c1)C(Cc1nc3ccccc3c(=O)n1-c1ccc(Br)cc1)C(=O)N2 (centres undefined),73%
20,O=S1(=O)N(Cc2ccccc2Cl)CCCN1Cc1ccccc1Cl,10% (active)
21,CCOc1ccccc1CN(CCc1ccc2c(c1)OCO2)Cc1ccc(CC)cc1,111%
22,O=c1c2ccccc2[nH]c(=S)n1-c1ccccc1,90%
23,Cc1ccc(OCC(=O)Nc2ccc(Cl)cc2C(=O)c2ccccc2)cc1C,69%
24,CSc1ncc(C(=O)Nc2ccc(Cl)cc2C(=O)c2ccccc2)c(C)n1,98%
25,Cc1cc(C=C(C#N)C#N)c(C)n1C1CCCC1,64%

row,SMILES,survival
1,COc1ccccc1CNCCc1ccccc1,95%
2,O=c1c2ccccc2nc(/C=C/c2ccccc2O)n1-c1ccc(Br)cc1,41% (active)
3,Cc1cccc(-n2c(CC3C(=O)Nc4ccc(C)cc43)nc3ccccc3c2=O)c1 (centres undefined),34% (active)
4,OC1(c2ccc(F)cc2)CC2CCC(C1)N2Cc1nnnn1C1CCCCC1 (centres undefined),97%
5,Cc1ccc(-n2c(/C=C/c3ccccc3)nc3ccccc3c2=O)cc1Cl,68%
6,COc1ccc(-c2nc(CN3C(=O)CN=C(c4ccccc4)c4ccccc43)c(C)o2)cc1OC,97%
7,CCN(CC)C(=O)c1ccc(NC(=O)Cn2nc(-c3ccc(C)cc3)c3ccccc3c2=O)cc1,50%
8,COc1ccc(OC)c(NC(=O)Cn2cc(C(=O)c3ccccc3)c3ccccc32)c1,59%
9,Cc1ccc(-n2c(/C=C/c3ccccc3)nc3ccccc3c2=O)cc1C,78%
10,COc1cc(OC)cc(C(=O)Nc2ccc(Cl)cc2C(=O)c2ccccc2Cl)c1,171%
11,Cc1ccc(-n2nc(C)c3c2NC(=O)CSC3c2ccc(O)cc2)cc1Cl (centres undefined),73%
12,O=C(c1ccc2c(c1)N(Cc1ccc(F)cc1Cl)C(=O)c1ccccc1S2)N1CCC2(CC1)OCCO2,101%
13,CCc1ccc(-n2nc(C)c3c2NC(=O)CSC3c2ccc(OC)cc2OC)cc1 (centres undefined),60%
14,COc1ccccc1-n1c(/C=C/c2ccccc2)nc2ccccc2c1=O,67%
15,Nc1c(C(=O)Nc2ccc(Br)cc2F)sc2nc3c(cc12)N1CCC3CC1,132%
16,COc1ccc(OC)c(NC(=O)Cn2cc(C(=O)c3ccccc3F)c3ccccc32)c1,70% (active)
17,C=CCN1C(=O)CN=C(c2cccs2)c2c1sc1c2CCC1,92%
18,COc1ccc(Br)cc1C1SCC(=O)Nc2c1c(C)nn2-c1ccccc1C (centres undefined),43%
19,COc1ccc(/C=C/c2nc3ccccc3c(=O)n2-c2ccc(C)cc2)cc1O,85%
20,O=C1NC(=O)C(=Cc2ccc(N3CCOCC3)cc2)C(=O)N1,80%
21,CN1C(=O)C(Cc2cccs2)C(=O)N(C)C1=O,80%
22,Cc1ccc(C(C)(C)C)c(OCC(=O)Nc2ccc(Cl)cc2C(=O)c2ccccc2)c1,66%
23,Cc1ccc(-n2c(/C=C/c3ccc(Br)s3)nc3ccccc3c2=O)cc1C,90%
24,COc1ccc(-n2c(/C=C\c3ccccc3F)nc3ccccc3c2=O)cc1OC,89%
25,N#CC(C#N)=Cc1sc2ccccc2c1Cl,93%

row,SMILES,survival
1,CCCSc1nc2ccccc2c(=O)n1-c1ccccc1OC,-2% (active)
2,Cc1cccc(-n2nc(C)c3c2NC(=O)CSC3c2ccccc2Cl)c1 (centres undefined),43% (active)
3,CN1CCN(C(=O)COc2cccc3ccccc23)CC1,98%
4,Cc1ccccc1-n1c(/C=C/c2ccccc2F)nc2ccccc2c1=O,5% (active)
5,COc1ccc(-c2nc(CN3C(=O)CN=C(c4ccccc4)c4ccccc43)c(C)o2)cc1,84%
6,CCCC1=Nc2cc(C(=O)NC3CCC(C)CC3)ccc2Sc2ccccc21 (centres undefined),39% (active)
7,CCCCc1nc2ccccc2c(=O)n1-c1cccc(OC)c1,119%
8,CC(=O)NC1CC2CCC(C1)N2 (centres undefined),98%
9,CC(C)(C)c1ccc(OCC(=O)Nc2ccc(Cl)cc2C(=O)c2ccccc2)cc1,70%
10,N#Cc1cc(F)c(N2CCNCC2)cc1Cl,74%
11,Cc1ccc(Cn2cccc(C(=O)Nc3ccc4c(c3)OCCO4)c2=O)cc1,83%
12,CCOc1ccc(CN(CCc2ccc3c(c2)OCO3)Cc2cc(OC)ccc2O)cc1,62%
13,CCCC12CN3CC(C)(CN(C1)C3c1c(C)[nH]c(=O)[nH]c1=O)C2=O (centres undefined),81%
14,CC(=O)Nc1c(O)[nH]c(=S)[nH]c1=O,103%
15,CCOC(=O)C1=C(C)OC(N)=C(C#N)C12C(=O)N1c3c(cccc32)C(C)CC1(C)C (centres undefined),51%
16,Cc1ccc(-n2c(/C=C\c3ccc(F)cc3)nc3ccccc3c2=O)cc1Cl,90%
17,O=S1(=O)N(Cc2ccccc2)CCCN1Cc1ccc(F)cc1Cl,87%
18,CC(=O)OC1(c2ccccc2)CCN(C)C2CCCCC21 (centres undefined),91%
19,N#CC(C#N)=Cc1ccc(Sc2ccccc2)o1,72%
20,COC1=CC23CCN(C)C(Cc4ccc(OC)c(O)c42)C3=CC1=O (centres undefined),84%
21,O=C1CN=C(c2ccccc2)c2cc(Cl)ccc2N1Cc1ccc(Cl)cc1,66%
22,O=S1(=O)CC2(N3CCOCC3)CCCCC21 (centres undefined),84%
23,Nc1c(C(=O)Nc2cccc(Br)c2)sc2nc3c(cc12)N1CCC3CC1,40% (active)
24,Cc1[nH]c2c(C)cccc2c1CCN,37% (active)
